From PubChem
Many of the other results were omitted from the sample, so hits are more common in it than they were.
RE007 growth inh: qHTS Assay for Inhibitors of the HIV-1 protein Vpr; S. pombe RE007 Vpr strain, BacTiter-Glo ATP luminescence, 24 h; Potency, µM (highest dose often 92.2 µM), for the others: top-dose activity change, negative = less growth, most hits filed as inhibitors; hit rate 0.21% among 360,000; active means well fitted falling curve with a large enough effect; inconclusive means small, poorly fitted or top-dose-only effect; inactive means no such curve, though single readings can be large or run the other way; further: potency means the concentration at half of the fitted maximal effect; on the % scale 0 is the no-effect control and ±100 the full control effect; nearly all actives have a fitted effect of over 50% in size
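Fission yeast RE007 carrying one integrated HIV-1 vpr copy, seeded at OD 0.01 in PMG+AL medium with 23 nL pinned compound. Grown 24 h at 30 degrees; viability read by BacTiter-Glo luminescence after 5 min.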
LmPK inhibitor: qHTS Assay for Inhibitors of Leishmania Mexicana Pyruvate Kinase (LmPK); Q27686; purified LmPK, Kinase-Glo ATP luminescence, 1 h; Potency, µM (doses to about 57.5 µM), for the others: at the top dose activity change, negative = inhibition, most hits filed as inhibitors; hit rate 0.37% among 290,000; AID 1721, 2009; further: potency means the concentration at half of the fitted maximal effect; on the % scale 0 is the no-effect control and ±100 the full control effect
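In 50 mM imidazole pH 7.2 with 7 mM MgCl2, LmPK (0.1 nM) turned over PEP (0.5 mM) and ADP (0.1 mM) for 1 h at room temperature. Luciferase read-out of ATP.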
Shiga toxin inh: A qHTS for Small Molecule Inhibitors of Shiga Toxin. Vero cells, Shiga toxin protein synthesis inhibition reporter. hit rate 9.2% among 290,000. inhibition, % at 38.7 µM; in the data active means inhibition mostly above about 28%, no sharp cut-off; inactive means mostly below about 43%; further: 0% is about no effect
CHX counter: Cycloheximide Counterscreen for Small Molecule Inhibitors of Shiga Toxin. max response, %. cell reporter, cycloheximide protein synthesis inhibition counterscreen. hit rate 12% among 300,000; in the data active means max response mostly above about 13%, no sharp cut-off; inactive means mostly below about 14%; further: read at 38.3 µM for the half of the compounds with a filed dose; 0% is about no effect
TbPYK inhibitor: qHTS of Trypanosoma Brucei Inhibitors | pyruvate kinase (Trypanosoma brucei), Q57TT1 | TbPYK enzyme, Kinase-Glo Plus ATP luminescence, 45 min | Potency, µM (titrated, usually from 76.8 µM), without a hit: at the top dose activity, negative = inhibition, usual class: inhibitors | hit rate 0.12% among 410,000; further: potency means the concentration at half of the fitted maximal effect; on the % scale 0 is the no-effect control and ±100 the full control effect; nearly all actives have a fitted effect of over 50% in size
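Activity of T. brucei pyruvate kinase was followed by Kinase-Glo Plus luminescence after the enzyme reacted 45 min at room temperature with 130 uM ADP (final) and substrate. Test compounds were added before ADP at multiple concentrations.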
FBPA Giardia inh: qHTS Assay for Inhibitors of Fructose-1,6-bisphosphate Aldolase from Giardia Lamblia; Potency, µM (doses to about 59.6 µM), inactives show at the highest dose activity, negative = inhibition, most hits filed as inhibitors; AID 2451, 2010; purified Giardia FBPA; hit rate 0.71% among 290,000; further: potency means the concentration at half of the fitted maximal effect; on the % scale 0 is the no-effect control and ±100 the full control effect; nearly all actives have a fitted effect of over 55% in size
Target sequence (A8B2U2 whole entry, looked up): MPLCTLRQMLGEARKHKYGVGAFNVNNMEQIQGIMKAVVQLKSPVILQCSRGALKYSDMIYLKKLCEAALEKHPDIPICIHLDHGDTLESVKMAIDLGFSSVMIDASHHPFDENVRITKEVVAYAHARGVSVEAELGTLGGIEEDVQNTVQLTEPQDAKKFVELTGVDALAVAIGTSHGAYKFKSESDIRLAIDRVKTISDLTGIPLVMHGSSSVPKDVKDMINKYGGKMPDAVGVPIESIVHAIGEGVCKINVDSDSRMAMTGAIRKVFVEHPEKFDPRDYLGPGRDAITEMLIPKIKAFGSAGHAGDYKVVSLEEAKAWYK
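40 nM FBPA preincubated 10 min at RT with compound (up to 57.5 uM final), then substrate plus GAPDH/TPI/NAD/arsenate coupling and diaphorase/resazurin added. Fluorescence read after 20 min at RT, 525/598 nm.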
Starred values were filed as active, the others as inactive; u = inconclusive; x = not tested or not shown; + = active, no number; [ ] = remark or other dose. Unless noted, the call rests on the fitted dose curve; in most records, active means well fitted curve in the direction sought with a large enough effect; inconclusive means small, poorly fitted or top-dose-only effect, or another doubt; inactive means no such curve, though single readings can be large; an effect the other way counts as inactive or inconclusive.

SMILES	RE007 growth inh	LmPK inhibitor	Shiga toxin inh	CHX counter	TbPYK inhibitor	FBPA Giardia inh
c1ccc(SCc2nc3ccccc3[nH]2)cc1	2%	-21%	163*	41*	3%	4%
CCCC(=O)Nc1ccc(C2C(=O)c3ccccc3C2=O)cc1	-25%	u	28	12*	-18%	-7%
COC(=O)NC(c1cccs1)C(C(C)=O)C(=O)OC (stereo not drawn)	x	x	x	x	x	0%[12.9 µM]
CC(C)(C)c1ccc(SCCc2cccnc2)cc1	9%	-1%	110*	44*	-1%	1%
O=C(COc1ccccc1[N+](=O)[O-])N/N=C/c1cccc(OC(=O)c2ccc3c(c2)OCO3)c1	-2%	-2%	95*	93*	-4%	2%
CCOC(=O)N1CCN(Cc2nc3cc(NC(=O)c4cccs4)ccc3n2CC)CC1	2%	4%	7	25*	2%	x
COc1ccccc1C(=O)N(c1ccc(C)cc1)S(=O)(=O)c1ccc(Cl)cc1	x	x	x	x	-1%	x
COc1ccc(C)c2sc(=NC(=O)C(C)C)n(C)c12	-2%	1%	-13	-3	3%	4%
CN(C)S(=O)(=O)c1cccc(-c2csc(N/N=C/c3ccco3)n2)c1	-11%	-4%	22	14*	3%	-24%
Cc1cccc(NC(=S)NNC(=O)c2ccc3c(c2)OCO3)c1	u	-12%	49*	116*	-21%	8%
c1ccc(SCCc2ccncc2)cc1	-6%	-12%	15	20*	-6%	1%
CCCCOC(=O)c1ccc(S(N)(=O)=O)o1	-2%	-3%	-14	11*	-5%	0%
CCS(=O)(=O)N(CC(=O)Nc1cccc2ccccc12)c1ccc(OC)cc1	12%	x	x	x	6%	x
[O-]/[N+](=C\c1ccco1)c1ccc(Cl)cc1	0%	-2%	82*	61*	0%	14%
CCCCCn1c(=O)[nH]c2cc(C(=O)NCc3ccc(C)cc3)ccc2c1=O	x	x	x	x	-2%	x
O=C(COC(=O)CNS(=O)(=O)c1c(Cl)cccc1Cl)Nc1ccccc1Sc1ccccc1	0%	5%	9	1	9%	-4%
O=C(O)CCn1cc(C=C2C(=O)NC(=O)NC2=O)c(-c2ccc(Br)cc2)n1	3%	-1%	-9	-2	18µM*	1%
CC[C@@H](O)C(C[C@@H](C)N(C)C)(c1ccccc1)c1ccccc1	x	x	x	x	-8%[157 µM]	x
COc1cccc(-c2cc(C(=O)N/N=C/c3ccco3)c3ccccc3n2)c1	13%	-3%	67*	26*	-14%	-1%
O=C1c2ccccc2C(=O)N1/N=C/c1ccc(O)c(O)c1	-5%	-13%	47*	9	-10%	u
COc1ccc(CN2CCCN(CC(=O)Nc3cc(C)ccc3C)S2(=O)=O)cc1	x	x	x	x	-3%	x
CC(C)OCCCNC(=S)NNC(=O)c1ccc(Cl)c(Cl)c1	5%	1%	66*	29*	-15%	6%
COc1ccc(NC(=O)CCCC(=O)c2ccccc2)c(OC)c1	1%	9%	21	16*	-1%	-2%
Cc1ccc2c(c1)CCCN2C(=O)CSc1ccccc1	-1%	-4%	53	12*	-5%	x
COc1cccc(C(=O)Oc2ccc(/C=N/Nc3ccc(C(=O)O)cc3)cc2OC)c1	-20%	2%	x	33*	-5%	-5%
CC[n+]1c(/C=C/c2ccc(N(C)C)cc2)ccc2ccccc21	13µM*	u	+	24*	u	-5%
O=C(N/N=C/c1c(O)n(C2CCCCC2)c(=S)[nH]c1=O)c1ccccc1	6%	-5%	48*	22	-2%	25%
O=C1/C(=C/c2cccnc2)CCC/C1=C\c1cccnc1	u	1%	-5	-2	-8%	0%
Cc1ccc(-n2nc(C)c(/C=N/NC(=O)c3cccnc3)c2Cl)cc1	1%	1%	13	-2	6%	2%
O=C(C[n+]1cn(C(F)F)c2ccccc21)c1ccc(OC(F)F)cc1	0%	-3%	61*	29*	0%	0%
